In all, about 320,000 compounds went through this assay and about 22,000 (6.9%) were called active. Roughly 27% stayed inconclusive and do not appear here. Calls come from the whole dose curve; as a rule, active = well fitted inhibition curve with a large enough effect; inconclusive = small, poorly fitted or top-dose-only effect, or another doubt; inactive = no such curve, though single readings can be large or run the other way. Many of the other results were omitted from the sample, so actives are more common in it than they were.
assay: Primary qHTS for delayed death inhibitors of the malarial parasite plastid, 96 hour incubation; details: P. falciparum luciferase reporter growth; series mostly up to 28.7 µM; activity change, negative = inhibition: at the top concentration
Summary of the method: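 Luminescence readout: decreased luciferase signal marks inhibited growth of reporter-expressing P. falciparum in infected red cells (2% hematocrit, 0.05% parasitemia final), exposed to compound two generations (96 h, 37 C, 5% CO2).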
% is set by controls: 0 for no effect and ±100 for the full control effect; potency is the fitted concentration of half-maximal effect.

Structure (SMILES)	activity change, negative = inhibition	Potency
O=C(Cc1c[nH]c2ccccc12)OCCOC(=O)Cc1c[nH]c2ccccc12		5.22 µM (active)
Cc1noc(C)c1CCC(=O)O	2.96% (inactive)	
COC(=O)C1=C(C)Nc2ncnn2C1c1cccnc1 (centres undefined)	-15.1% (inactive)	
Cc1ccc2c(c1)C1CN(C)CCC1N2C(=O)c1ccccc1NS(=O)(=O)c1ccc(F)cc1C (centres undefined)		9.28 µM (active)
COc1ccc(-c2c(NC(=O)c3ccco3)oc3ccc(Cl)cc3c2=O)cc1	-23.7% (inactive)	
CCOC(=O)CSc1nc2ccc(C)cc2[nH]1		13.1 µM (active)
O=C1/C(=C/c2coc3ccc(O)cc3c2=O)SC(=S)N1c1ccccc1	75.1% (inactive)	
CCCc1cc(=O)[nH]c(SCC(=O)N2C(C)CCCC2C)n1 (centres undefined)	5.23% (inactive)	
O=C(O)c1ccccc1OCc1ccccc1Cl	1.98% (inactive)	
CSc1ncc(C(=O)NCCCc2ccccc2)c(C)n1	22.5% (inactive)	
CCOC(=O)C1(Cc2cccc(OC)c2)CCN(C(C)CC(C)(C)O)CC1 (centres undefined)	41.4% (inactive)	
N#Cc1ccc(Cn2cc(C(=O)c3ccco3)c3ccccc32)cc1	8.66% (inactive)	
O=C(CNC(=O)c1ccc(Br)o1)NCC1CCCO1 (centres undefined)	9.93% (inactive)	
Clc1cc(NC2CCCCC2)ncn1	14.6% (inactive)	
Nc1c(N(CCCO)C(=O)C2CCCC2)c(=O)[nH]c(=O)n1Cc1ccccc1	30.7% (inactive)	
CC(NC(=S)Nc1ccc(S(N)(=O)=O)cc1)c1ccc2c(c1)OCO2 (centres undefined)		4.65 µM (active)
CCOC(=O)c1cccc(NC(=O)CCc2nnc3ccc(N4CCOCC4)nn23)c1	12.9% (inactive)	
CCOc1ccc(C(=O)COC(=O)c2ccc(-n3cnnn3)cc2)cc1	-1.17% (inactive)	
Cc1csc(NC(=O)CSc2ccc(-c3ccc(F)cc3)nn2)n1	-36.6% [at 1.15 µM] (inactive)	
O=C(Nc1ccc(F)cc1)C1CCCN(S(=O)(=O)c2ccc(-n3cnnn3)cc2)C1 (centres undefined)	54% (inactive)	
Cc1ccc(-c2nnc(C)c(N3CC(C)OC(C)C3)n2)cc1 (centres undefined)	-3.59% (inactive)	
CC(C)N(Cc1ccccc1)C(=O)COC(=O)c1ccccc1SCC(=O)N1CCCC1	-14.6% (inactive)	
O=C(Nc1nc(-c2ccc3c(c2)OCO3)cs1)c1ccncc1		4.15 µM (active)

Structure (SMILES)	activity change, negative = inhibition	Potency
O=C1NN(c2ccccc2)C(=O)/C1=C/c1ccc(-c2cccc(C(=O)O)c2)o1	-0.0242% (inactive)	
COC(=O)c1ccc(/C=C2/C(=O)Oc3ccccc32)cc1	17.3% (inactive)	
Cn1c(=O)oc2cc(S(=O)(=O)NCCC(=O)NCc3ccccc3Cl)ccc21		10.4 µM (active)
CC1CCCN(S(=O)(=O)c2ccc(-c3ccc(=O)[nH]n3)o2)C1 (centres undefined)	-16.1% (inactive)	
CC(=O)Nc1ccc(S(=O)(=O)N2CCn3cccc3C2C)cc1 (centres undefined)	-27.5% (inactive)	
COCCN1C(=O)N(c2ccc(Cl)cc2)C(=O)C1CC(=O)Nc1cc(OC)cc(OC)c1 (centres undefined)	-17% (inactive)	
Cc1cc(NC(=O)c2ccc(F)cc2)ccc1NC(=O)c1ccco1	0.99% (inactive)	
COc1ccc(-c2cc(C(=O)N(C)CC(=O)Nc3ccccc3Cl)c3ccccc3n2)cc1OC		9.28 µM (active)
CCOC(=O)C1(Cc2cccc(OC)c2)CCN(Cc2csc(C(C)=O)c2)CC1	20.7% (inactive)	
O=C1c2ccccc2S(=O)(=O)N1Cc1c(F)cccc1Cl	2.02% (inactive)	
c1ccc(-c2nnc(N3CCOCC3)c3ccccc23)cc1	16.1% (inactive)	
O=C(NCc1cccs1)c1ccc(Br)o1	26.7% (inactive)	
Cc1ccc(S(=O)(=O)/N=C(\N)c2ccc(F)cc2)cc1	20.4% (inactive)	
COc1cc2ccccc2cc1C(=O)Nc1nc(C)c(C(C)=O)s1	167% (inactive)	
CC1(C)NC(=O)N(CC(=O)Nc2cc(C(F)(F)F)cc(C(F)(F)F)c2)C1=O	0% (inactive)	
CC1(C)O[C@H]2CC(=O)OCC23[C@H]2CC[C@@]4(C)[C@H](c5ccoc5)OC(=O)[C@H]5O[C@]54[C@]2(C)C(=O)C[C@@H]13 (some centres undefined)	7.54% (inactive)	
Cc1cc(Cl)ccc1OCCCC(=O)Nc1cccc(-n2cnnn2)c1	-2.68% (inactive)	
COc1ccc2nc(N3CCCC(O)C3)c(C#N)cc2c1 (centres undefined)	18.5% (inactive)	
O=C(CCc1c[nH]c2ccccc12)NCCOc1ccccc1	17.4% (inactive)	
OC(CNC1CCCC1)COc1ccc(F)cc1 (centres undefined)	-2.07% (inactive)	
CC(C)(C)C(=O)CN1C2=NCCN2c2ccccc21	-4.41% (inactive)	
COc1cc(C)c(C)cc1S(=O)(=O)N1CCCc2ccccc21	-9.05% (inactive)	
CCn1c(SCc2ccccc2)nc2cc(OC)c(OC)cc2c1=O		2.94 µM (active)

Structure (SMILES)	activity change, negative = inhibition	Potency
COC(=O)C1=C(N)Oc2cc(C)oc(=O)c2C1c1cccnc1 (centres undefined)	28.8% (inactive)	
CCOC(=O)C1(Cc2ccccc2C)CCCN(S(C)(=O)=O)C1 (centres undefined)	-32.4% (inactive)	
COc1ccc(CS(=O)/C(Cl)=C(/Cl)C(=O)Nc2ccc(OC)nc2)cc1 (centres undefined)		2.94 µM (active)
O=C(COC(=O)CNC(=O)C1CCCCC1)Nc1cccc(F)c1	9.28% (inactive)	
COc1ccc(CNC(=O)CCC(=O)Nc2nnc(C(C)C)s2)cc1	0% (inactive)	
CCN(CC)C(=O)Oc1ccc(Br)cc1C(=O)Nc1ccc(F)c(Cl)c1		11.7 µM (active)
Cc1cccc(NC(=O)NC2(C)CCS(=O)(=O)C2)c1 (centres undefined)	18.6% (inactive)	
CN(Cc1c(F)cccc1Cl)S(=O)(=O)c1cccs1	43% (inactive)	
COc1ccc(C(=O)CCC(=O)Nc2cccnc2)c(OC)c1	7.01% (inactive)	
CCCc1cc(=O)oc2c(C)c(O)c(CN3CCCCC3)cc12		2.08 µM (active)
Cc1ccc(F)cc1NC(=O)N1CCCN(c2ccc(C(F)(F)F)cn2)CC1	-5.35% (inactive)	
O=C(Nc1c2c(nn1-c1ccccc1)CS(=O)(=O)C2)C1CCCC1	17.7% (inactive)	
COc1ccc2c(C)cc(SCC(=O)NCC3CCCO3)nc2c1 (centres undefined)	-2.69% (inactive)	
O=C(COC(=O)Cc1c[nH]c2ccccc12)NCCc1ccccc1	15.9% (inactive)	
O=C(CNC(=O)C12CC3CC(CC(C3)C1)C2)OCC(=O)N1CCCCC1	-0.439% (inactive)	
O=C(CNC(=O)c1ccc(Br)o1)Nc1ccccc1		13.1 µM (active)
Cc1ccc(S(=O)(=O)N2CC(C)N(S(C)(=O)=O)C2)cc1 (centres undefined)	15.5% (inactive)	
Cc1ccc(-c2cc(=O)c3ccc(Cl)cc3[nH]2)cc1	9.72% (inactive)	
COc1cc(C(=O)N(Cc2ccc(N(C)C)cc2)C2CCS(=O)(=O)C2)cc(OC)c1OC (centres undefined)	-19.2% (inactive)	
CCCCn1nc(C(=O)Nc2cccc(C(=O)NC3CC3)c2)c2ccccc2c1=O		11.7 µM (active)
Cc1cccc(NC(=O)Cn2cc(C(=O)c3ccco3)c3ccccc32)c1	191% (inactive)	
CC(=O)Nc1ccc(C(=O)CSc2nc3ccc(C)cc3[nH]2)cc1	64.2% (inactive)	
COc1ccc2nc(SCC(=O)Nc3c(C)cc(C)cc3C)[nH]c2c1	0% (inactive)	
